This is a sample that favours compounds with a hit; in the whole collection about 11% have one here.
PNC inhibitor = High Content Assay for Compounds that inhibit the Assembly of the Perinucleolar Compartment. PC3M PTB-GFP, PNC prevalence imaging, 16 h; stronger effect = lower value. 140,000 tested, 3.1% active. activity change (PNC), negative = inhibition, % at 10 µM;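 active = readout at or below -70, meaning at least 70% loss of cells showing the perinucleolar compartment, a nuclear body marking cancer cells; inconclusive = readout between -30 and a set limit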;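 also: plate controls were DMSO wells for no effect and camptothecin positive control wells for full effect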
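Compounds are pinned in duplicate onto adhered PC3M cells stably expressing GFP-tagged PTB and incubated 16 h at 37 C. Cells are then fixed, nuclei stained with Hoechst, and PNC-positive cells counted.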
HPGD inh = qHTS Assay for Inhibitors of HPGD (15-Hydroxyprostaglandin Dehydrogenase); 15-hydroxyprostaglandin dehydrogenase [NAD(+)] (Homo sapiens), P15428; purified HPGD, NADH fluorescence kinetic, PGE2 substrate; Potency, µM, without a hit: at the top dose activity change, negative = inhibition, usual class: inhibitors; 150,000 tested, 4.3% active; also: potency is read from the fitted curve at half-maximal effect
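NADH formation kinetics: reaction with 30 uM PGE2 and 1 mM NAD+ (final), 20 nM enzyme, Tris-HCl pH 8 with Tween 20, after 15 min compound preincubation at room temperature. Fluorescence change, last versus first of five reads.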
ALDH1A1 inh = qHTS Assay for Inhibitors of Aldehyde Dehydrogenase 1 (ALDH1A1). Purified ALDH1A1, NADH fluorescence, propionaldehyde substrate. 220,000 tested, 7.3% active. Potency, µM (series often up to 75.3 µM), for the others: at the top dose activity, negative = inhibition, hits mostly inhibitors. Aldehyde dehydrogenase 1A1 (Homo sapiens), P00352;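 also: potency is read from the fitted curve at half-maximal effect; plate controls were no enzyme wells and a reference inhibitor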
Target sequence (P00352 whole entry, looked up): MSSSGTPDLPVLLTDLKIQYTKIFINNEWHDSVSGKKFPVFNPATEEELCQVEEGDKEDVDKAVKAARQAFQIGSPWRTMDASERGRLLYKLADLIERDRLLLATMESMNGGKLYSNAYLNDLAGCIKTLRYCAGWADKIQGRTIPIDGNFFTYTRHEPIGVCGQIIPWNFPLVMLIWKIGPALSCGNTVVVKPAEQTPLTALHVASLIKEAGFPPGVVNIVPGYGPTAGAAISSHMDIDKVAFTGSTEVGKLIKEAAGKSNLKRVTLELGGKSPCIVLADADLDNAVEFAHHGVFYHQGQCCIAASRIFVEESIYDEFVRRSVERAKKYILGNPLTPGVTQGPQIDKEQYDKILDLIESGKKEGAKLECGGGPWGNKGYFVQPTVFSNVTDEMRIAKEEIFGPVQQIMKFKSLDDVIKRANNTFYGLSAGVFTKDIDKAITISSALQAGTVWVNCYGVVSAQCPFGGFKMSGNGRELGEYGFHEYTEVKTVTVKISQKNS
* marks the source's active call; other numbers are inactive results; ? = inconclusive; nt = no result given; [ ] = remark or other dose. Unless noted, calls follow the shape of the dose curve; as a rule, active = well fitted inhibition curve with a large enough effect (not every such curve was filed as active); inconclusive = small, poorly fitted or top-dose-only effect, or another doubt; inactive = no such curve, though single readings can be large or run the other way. Unless noted, % is scaled to controls: 0 for no effect and ±100 for the full control effect.

SMILES | PNC inhibitor | HPGD inh | ALDH1A1 inh
COc1ccc(CCNC(=O)C23CN(Cc4ccccc4)CC2C(c2cccc([N+](=O)[O-])c2)=NO3)cc1 (stereo unspecified) | -19 | -25% | 8.9µM*
C=CCn1c(CC#N)nnc1N1CCOCC1 | -103* | -4% | 8.9µM*
O=C(COC(=O)COc1ccc(Cl)cc1)Nc1ccc(N2CCOCC2)cc1 | nt | nt | 4%
Cc1cc(SCC(=O)NN=C2CCN(C(C)C)CC2)c(C)cc1Br | -29 | 25µM* | ?
Cc1ccc(OCc2nc(-c3ccccn3)no2)c(Br)c1 | 9 | 18µM* | ?
CC1=CC(=C(C#N)C#N)C=C(C)N1Cc1ccccc1 | nt | nt | -12%
Fc1cccc(Cl)c1Cn1nnc(-c2ccc3c(c2)OCO3)n1 | -17 | -24% | ?
COc1ccccc1-c1noc(-c2ccco2)n1 | -118* | -5% | -6%
CCCC(C(=O)O)N1C(=O)/C(=C/c2cccn2C)SC1=S (stereo unspecified) | ? | 18µM* | -2%
COC(=O)[C@@]1(Cc2ccc(F)cc2)[C@H]2c3cc(C(=O)N4CCCC4)n(CCN4CNCC4=O)c3C[C@H]2CN1C(=O)c1ccccc1 | nt | -8% | -2%
O=C(NCc1ccco1)c1ccccc1Br | ? | 2µM* | 9%
CC(C)c1nnc(NC(=O)CCC(=O)NC2CCCc3ccccc32)s1 (stereo unspecified) | -14 | -4% | 1%
COc1ccc(-n2c(SCC(=O)NCCC(C)C)nc3ccsc3c2=O)cc1 | -16 | ? | 20µM*
CSCC(CO)NS(=O)(=O)c1ccc(C)cc1 (stereo unspecified) | nt | nt | -4%
O=C(c1ccc(Cn2cc(Br)cn2)cc1)N1CCN(c2ccccc2)CC1 | 37 | -6% | 5%
O=C(Cc1ccc(F)cc1)Nc1ccc(F)c([N+](=O)[O-])c1 | ? | -2% | 13%
Fc1cccc(Cl)c1CSc1nnnn1-c1ccc2c(c1)OCO2 | 48 | -16% | 14µM*
CC(=O)c1cc(C(=O)N2CCCC(CCC(=O)N(C)CCc3ccccn3)C2)cs1 (stereo unspecified) | nt | nt | -5%
C/C(=N\NC(=O)c1nonc1N)c1cccs1 | -11 | -6% | 6%
CCCCC1=CC2=C(c3ccco3)C(=O)C(C)(OC(=O)c3cccs3)C(=O)C2=CO1 (stereo unspecified) | nt | -21% | -4%
CCCCCC(=O)N1CCN(CCN=CC2=C(O)CC(c3ccc(OC)c(OC)c3)CC2=O)CC1 (stereo unspecified) | ? | -3% | 22µM*
CCCCNC(=O)CNC(=S)N(CCCN1CCOCC1)Cc1cccs1 | -21 | -14% | -5%
CCOc1ccc(-n2nc(C(=O)NCCOC)c3ccccc3c2=O)cc1 | 4 | -1% | 13%
O=C(COc1ccc(Cl)cc1)NCc1nnc(SCC(=O)N2CCCCCC2)o1 | nt | nt | -1%
COc1cccc(-n2nc(C(C)=O)c(C#N)c2-c2ccco2)c1 | 19 | -1% | -3%
SMILES | PNC inhibitor | HPGD inh | ALDH1A1 inh
CCc1sc(C(=O)NCCc2ccc(S(N)(=O)=O)cc2)cc1Br | nt | nt | 2%
COc1ccc(NC(=O)c2oc3cc(C)c(C)cc3c2C)c(OC)c1 | 7 | ? | 11%
Cc1cc(=O)c2n(Cc3ccc(Cl)cc3)nc[n+]2[nH]1 | 27 | -8% | 20µM*
O=C(O)CC/C=C\C[C@@H]1CO[C@H](c2ccccc2Cl)O[C@@H]1c1ccccc1O | nt | -3% | 0%
Cc1cccc(Sc2c([N+](=O)[O-])ncn2C)c1 | -7 | 5µM* | 0%
N#Cc1c(Cl)nc(SCc2ccccc2)nc1-c1ccccc1 | -25 | 2.8µM* | 32µM*
CCc1ccc(CN(C)C(=O)CCc2nnc(Cc3cccc(C)c3)o2)nc1 | nt | nt | 2%
C=CCN(CC=C)C(=O)CCc1nnc(CCc2c[nH]c3ccccc23)o1 | nt | nt | 5%
Cc1ccc(S(=O)(=O)N2CCN(CC(O)c3ccccc3)CC2)cc1C (stereo unspecified) | nt | nt | -9%
COc1cc(C2CC(=O)Oc3cc(C)cc(C)c32)cc(OC)c1OC (stereo unspecified) | nt | -13% | 5%
CC(=O)OCC12COC3c4ccccc4OC(C)(CC1C)C3C2C (stereo unspecified) | nt | nt | 7%
O=[N+]([O-])c1cccc(-n2nnnc2CN2CCCC2)c1 | nt | nt | -5%
Cc1ccc(/C=C2/NC(=O)N(Cc3ccccc3F)C2=O)o1 | 20 | -17% | 16µM*
O=C(CNCC1CCCO1)Nc1ccccc1-n1cccc1 (stereo unspecified) | ? | -3% | ?
Cc1ccccc1Nc1oc(-c2ccccc2)nc1-c1cccs1 | nt | -12% | 1%
NC(=O)COc1ccc(-c2noc(COc3ccccc3[N+](=O)[O-])n2)cc1 | nt | nt | 6%
COC(=O)c1sccc1NC(=O)c1csc(C)c1 | 16 | -14% | -12%
CC1CN(S(=O)(=O)c2ccc(C(=O)Nc3nnc(-c4ccco4)o3)cc2)CC(C)O1 (stereo unspecified) | nt | nt | -6%
O=C(O)C(Cc1ccccc1-c1ccccc1)C(=O)O | nt | -3% | 9%[13.5 µM]
COCCNC(=O)CSc1nc2ccccc2c(=O)n1CCC(=O)NCCc1ccc(OC)c(OC)c1 | nt | nt | 14µM*
COC(=O)c1cc(=O)n(CCc2ccccc2F)c(=Nc2ccc(F)c(Cl)c2)s1 | 30 | -11% | 9%
COc1cc(CNc2nc(C)c([N+](=O)[O-])c(C)c2C#N)cc(OC)c1 | 8 | -6% | 4µM*
CCC(CC)C(=O)c1c[nH]c(C(=O)N2CCN(c3ccc(OC)cc3)CC2)c1 | nt | nt | 8%
O=c1[nH]c2ccc(NC(=S)Nc3ccccc3Cl)cc2[nH]1 | 18 | 22µM* | 6.3µM*
COc1cc(C(=O)N2CCN(Cc3ccccc3C(F)(F)F)CC2)cc(OC)c1OC | ? | -9% | ?
SMILES | PNC inhibitor | HPGD inh | ALDH1A1 inh
Cc1ccc(S(=O)(=O)c2cnc(-c3ccccc3)nc2N2CCN(C)CC2)cc1 | nt | nt | 2.2µM*
O=C(CSc1nnc(-c2ccc(Cl)cc2)n1Cc1ccco1)NCc1ccc2c(c1)OCO2 | 12 | -2% | ?
CC1(C)NC(=O)N(CCCCOc2ccc3ccccc3c2Cl)C1=O | 31 | -28% | 18µM*
C=C(C)[C@@H]1CC[C@]2(C(=O)O)CC[C@]3(C)[C@H](CCC4[C@@]5(C)CC[C@H](O)C(C)(C)[C@@H]5CC[C@]43C)[C@@H]12 (stereo partly specified) | nt | nt | -12%
CC(C)N(C(=O)CSc1nc2ccccc2n1Cc1ccc(F)cc1)C(C)C | ? | -12% | 25µM*
CC1CCCN(C2=C(Cl)C(=O)N(c3cccc(Cl)c3)C2=O)C1 (stereo unspecified) | 38 | -20% | ?
C(=N\C(/N=C/c1ccco1)c1ccco1)/c1ccco1 | 31 | ? | ?
Cc1ccc(/C=C/C(=O)N2CCN(c3cccc(C(F)(F)F)c3)CC2)cc1 | -14 | -14% | -4%
C/C(Cn1cnc([N+](=O)[O-])n1)=N\NC(=O)c1ccc(F)cc1 | 14 | 1% | ?
O=c1[nH]c2cc3c(cc2cc1C(c1nnnn1CC1CCCO1)N1CCCCCC1)OCCO3 (stereo unspecified) | 3 | -17% | ?
O=C(CNC(=O)C(c1ccccc1)c1ccccc1)N/N=C/c1ccc(O)c([N+](=O)[O-])c1 | 64 | -15% | 13µM*
O=C(NC(=S)Nc1ccc(-c2ccc(CO)o2)cc1)c1cccs1 | nt | nt | 20µM*
O=c1[nH]c2ccccc2c(O)c1-c1ccccc1[N+](=O)[O-] | nt | nt | 1%
CC(C)[C@H](NC(=O)c1ccccc1)C(=O)OCC(=O)N1CCCCCC1 | ? | -3% | 11%
CS(=O)(=O)N(CC(=O)Nc1ccc(S(=O)(=O)N2CCOCC2)cc1)c1ccccc1Br | nt | nt | -5%
Cc1c(C(=O)OCCOC(C)C)[nH]c2c1C(=O)CC(c1ccco1)C2 (stereo unspecified) | -91* | -10% | 25µM*
CN(C)S(=O)(=O)c1ccc(NC(=O)CN2CCC(Cc3ccccc3)CC2)cc1 | nt | nt | -4%

From PubChem BioAssay
